The values below come from PubChem BioAssay.

Each structure is given as a SMILES string. Activity calls are given as the source filed them.

Assay [1] in a line: small molecules captured by biotinylated probe aFSTL3 – biochemical, small-molecule microarray, fluorescence 635/667, stem cell growth factor project, primary screen (AID 1064).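 Also: measures binding of the biotinylated anti-FSTL3 antibody to printed compounds.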 Conditions: higher = more signal.
Assay [2] in a line: binders from COS7 lysate, DM2A8 probe, primary screen, torsin A project, cell lysate, small-molecule microarray, fluorescence 635/667 (AID 1065). Conditions: higher = more signal, COS7 lysate expressing mutant human TOR1A.
The nature of assay [3]: small molecules captured by biotinylated probe aFGF2 – biochemical, small-molecule microarray, fluorescence 635/667, stem cell growth factor project, primary screen (AID 1067).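 Also: measures binding of biotinylated aFGF2 protein to printed compounds on slides; z-score merges feature fluorescence and signal-to-noise across triplicate slides.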 Particulars: higher = more signal.
Assay [4] can be described thus: small molecules captured by biotinylated probe aFGF10 – biochemical, small-molecule microarray, fluorescence 635/667, stem cell growth factor project, primary screen (AID 1071).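 Also: score merges 667 nm spot intensity and signal to noise from triplicate slides.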 Conditions: higher = more signal.
Assay [5] concerns the target Neurogenic locus notch homolog protein 2 (Homo sapiens) (UniProt Q04721). Put plainly: small molecules binding Notch2 protein – biochemical, small-molecule microarray, 635 nm fluorescence, stem cell growth factors, primary screen (AID 1073). Particulars: higher = more signal.
The target in assay [6] is Pro-neuregulin-1, membrane-bound isoform (Homo sapiens) (UniProt Q02297). Briefly: small molecules binding neuregulin-1 protein – biochemical, small-molecule microarray, fluorescence 635/667, psychiatric disease protein project, primary screen (AID 1075).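 Also: score combines 667 nm spot fluorescence with signal to noise.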 Conditions: NRG1 binding, 635 nm fluorescence, higher = more signal.
Chain of Pro-neuregulin-1, membrane-bound isoform (Homo sapiens) (Q02297 whole entry, looked up, the tested form may be a part, canonical isoform): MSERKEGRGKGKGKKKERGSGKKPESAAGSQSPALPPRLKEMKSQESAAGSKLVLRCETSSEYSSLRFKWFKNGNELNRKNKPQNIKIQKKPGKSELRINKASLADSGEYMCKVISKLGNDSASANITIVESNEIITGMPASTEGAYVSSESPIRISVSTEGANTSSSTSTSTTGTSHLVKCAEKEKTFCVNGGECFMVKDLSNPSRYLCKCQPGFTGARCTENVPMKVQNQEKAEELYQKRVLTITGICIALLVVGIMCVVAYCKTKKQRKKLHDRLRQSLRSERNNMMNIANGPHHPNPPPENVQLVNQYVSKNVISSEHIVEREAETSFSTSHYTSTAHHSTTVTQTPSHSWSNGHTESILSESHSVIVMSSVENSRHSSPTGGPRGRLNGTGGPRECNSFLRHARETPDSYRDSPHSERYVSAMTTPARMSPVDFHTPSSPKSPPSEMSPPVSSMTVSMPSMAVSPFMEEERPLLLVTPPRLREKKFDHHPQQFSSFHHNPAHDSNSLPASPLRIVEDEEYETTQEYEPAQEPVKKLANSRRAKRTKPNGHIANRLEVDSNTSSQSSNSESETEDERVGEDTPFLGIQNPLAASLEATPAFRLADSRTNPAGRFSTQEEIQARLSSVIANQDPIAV
Assay [7] has as its system Neuregulin-1 EGF-like domain. Put plainly: small molecules binding NRG1 EGF domain – biochemical, small-molecule microarray, 635 nm fluorescence, primary screen (AID 1081).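 Also: binding of the protein to compounds printed on small-molecule microarray slides.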 Particulars: higher = more signal.
A short description of assay [8]: FRG1 expression reporter modulators in myotubes – cell-based, C2C12 myotubes, firefly/Renilla luciferase, luminescence, FRG1 inhibition for FSHD, primary screen (AID 1084). Conditions: FRG1 promoter luciferase, higher = more signal, called active from +8 up or from −8 down.
A short description of assay [9]: small molecules captured by biotinylated probe aFST – biochemical, small-molecule microarray, fluorescence 635/667, stem cell growth factor project, primary screen (AID 1086).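 Also: score merges 667 nm fluorescence with signal-to-noise of each printed compound spot.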 Particulars: higher = more signal.
The nature of assay [10]: binders of probe aHhip on microarray, primary screen, stem cell growth factor project, biochemical, small-molecule microarray, fluorescence 635/667 (AID 1087).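 Also: score merges spot fluorescence at 667nm with spot signal to noise ratio.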 Conditions: higher = more signal.
Assay [11] relates to PRMT1 (protein arginine N-methyltransferase 1). Briefly: small molecules binding arginine methyltransferase PRMT1 – biochemical, small-molecule microarray, 635 nm fluorescence, primary screen (AID 1088).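 Also: binding of Prmt1 protein to compounds spotted on small-molecule microarray slides.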 Particulars: higher = more signal.
The nature of assay [12]: growth effects on S. cerevisiae YJM789 – YJM789 clinical isolate, OD600, 24 h, basal, primary screen (AID 1089).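 Also: growth of clinical yeast isolate S. cerevisiae YJM 789 seeded 1000 cells per well; test concentration not given here.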 Conditions: higher = more signal, called active from +8 up or from −8 down.
The nature of assay [13]: S. pombe growth modifiers, basal conditions – strain 972, OD600, 24 h, no modulator, primary screen (AID 1090).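 Also: basal condition with compound alone and no growth modifier present; test concentration not given here.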 Particulars: S. pombe 972 growth, higher = more signal, called active from +8 up or from −8 down.
The nature of assay [14]: budding yeast growth modifiers under rapamycin – strain BY4716, OD600, 96 h, primary screen (AID 1091). Also: test concentration not given here. Particulars: S. cerevisiae BY4716 + rapamycin, higher = more signal, called active from +8 up or from −8 down.
Assay [15] has as its target Torsin-1A-interacting protein 2 (Homo sapiens) (UniProt Q8NFQ8). Briefly: small molecules binding lysate-expressed LULL1 – cell lysate, human LULL1 lysate, 635/667 nm fluorescence, primary screen (AID 1092).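 Also: probe is lysate of COS7 cells overexpressing human LULL1; score merges per-feature 667 nm fluorescence with signal-to-noise.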 Particulars: small-molecule microarray, hLULL1 lysate binding, 635 nm fluorescence; higher = more signal.
A short description of assay [16]: optical density change of DRC41 E. coli – strain DRC41, OD650, 24 h, E. coli filamentation project, primary screen (AID 1093).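 Also: MC1000 strain lacking acrAB efflux and sulA so SOS filamentation is blocked; test concentration not given here.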 Conditions: E. coli DRC41 growth, higher = more signal, called active from +8 up or from −8 down.
Assay [17] is described as follows: probe aLefty2 binding to arrayed compounds – biochemical, biotinylated probe, 635/667 nm fluorescence, primary screen (AID 1094).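 Also: score merges spot fluorescence near 667 nm with spot signal-to-noise ratio.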 Conditions: small-molecule microarray, higher = more signal.
Assay [18] relates to Noggin (protein binding on small-molecule microarray). Put plainly: small molecules binding Noggin protein – biochemical, 635/667 nm fluorescence, primary screen (AID 1095).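 Also: score merges 667 nm feature fluorescence with signal to noise over triplicate slides.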 Particulars: 635 nm fluorescence, higher = more signal.
The target in assay [19] is Neurogenic locus notch homolog protein 3 (Homo sapiens) (UniProt Q9UM47). Briefly: small molecules binding NOTCH3 protein – biochemical, 635/667 nm fluorescence, primary screen (AID 1096). Particulars: small-molecule microarray, 635 nm fluorescence, higher = more signal.
A short description of assay [20]: probe aEGFR binding to arrayed compounds – biochemical, biotinylated probe, 635/667 nm fluorescence, primary screen (AID 1097).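 Also: probe is a biotinylated anti-EGFR antibody binding compounds printed on slides; score combines fluorescence near 667 nm and signal to noise of each spot.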 Particulars: small-molecule microarray, higher = more signal.

Chain of Torsin-1A-interacting protein 2 (Homo sapiens) (Q8NFQ8 whole entry, looked up): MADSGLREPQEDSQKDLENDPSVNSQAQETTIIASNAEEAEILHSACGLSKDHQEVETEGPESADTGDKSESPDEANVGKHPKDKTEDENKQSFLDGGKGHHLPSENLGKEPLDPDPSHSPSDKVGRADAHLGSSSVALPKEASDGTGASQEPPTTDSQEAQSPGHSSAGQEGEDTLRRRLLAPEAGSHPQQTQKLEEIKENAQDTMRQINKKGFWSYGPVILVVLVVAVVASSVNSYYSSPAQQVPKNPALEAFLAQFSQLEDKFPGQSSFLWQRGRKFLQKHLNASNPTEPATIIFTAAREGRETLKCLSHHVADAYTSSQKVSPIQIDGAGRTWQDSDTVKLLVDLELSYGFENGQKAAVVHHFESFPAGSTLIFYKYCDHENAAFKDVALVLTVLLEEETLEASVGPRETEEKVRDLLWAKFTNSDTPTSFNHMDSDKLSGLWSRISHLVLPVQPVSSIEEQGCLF
Chain of Neurogenic locus notch homolog protein 2 (Homo sapiens) (Q04721 whole entry, looked up, canonical isoform): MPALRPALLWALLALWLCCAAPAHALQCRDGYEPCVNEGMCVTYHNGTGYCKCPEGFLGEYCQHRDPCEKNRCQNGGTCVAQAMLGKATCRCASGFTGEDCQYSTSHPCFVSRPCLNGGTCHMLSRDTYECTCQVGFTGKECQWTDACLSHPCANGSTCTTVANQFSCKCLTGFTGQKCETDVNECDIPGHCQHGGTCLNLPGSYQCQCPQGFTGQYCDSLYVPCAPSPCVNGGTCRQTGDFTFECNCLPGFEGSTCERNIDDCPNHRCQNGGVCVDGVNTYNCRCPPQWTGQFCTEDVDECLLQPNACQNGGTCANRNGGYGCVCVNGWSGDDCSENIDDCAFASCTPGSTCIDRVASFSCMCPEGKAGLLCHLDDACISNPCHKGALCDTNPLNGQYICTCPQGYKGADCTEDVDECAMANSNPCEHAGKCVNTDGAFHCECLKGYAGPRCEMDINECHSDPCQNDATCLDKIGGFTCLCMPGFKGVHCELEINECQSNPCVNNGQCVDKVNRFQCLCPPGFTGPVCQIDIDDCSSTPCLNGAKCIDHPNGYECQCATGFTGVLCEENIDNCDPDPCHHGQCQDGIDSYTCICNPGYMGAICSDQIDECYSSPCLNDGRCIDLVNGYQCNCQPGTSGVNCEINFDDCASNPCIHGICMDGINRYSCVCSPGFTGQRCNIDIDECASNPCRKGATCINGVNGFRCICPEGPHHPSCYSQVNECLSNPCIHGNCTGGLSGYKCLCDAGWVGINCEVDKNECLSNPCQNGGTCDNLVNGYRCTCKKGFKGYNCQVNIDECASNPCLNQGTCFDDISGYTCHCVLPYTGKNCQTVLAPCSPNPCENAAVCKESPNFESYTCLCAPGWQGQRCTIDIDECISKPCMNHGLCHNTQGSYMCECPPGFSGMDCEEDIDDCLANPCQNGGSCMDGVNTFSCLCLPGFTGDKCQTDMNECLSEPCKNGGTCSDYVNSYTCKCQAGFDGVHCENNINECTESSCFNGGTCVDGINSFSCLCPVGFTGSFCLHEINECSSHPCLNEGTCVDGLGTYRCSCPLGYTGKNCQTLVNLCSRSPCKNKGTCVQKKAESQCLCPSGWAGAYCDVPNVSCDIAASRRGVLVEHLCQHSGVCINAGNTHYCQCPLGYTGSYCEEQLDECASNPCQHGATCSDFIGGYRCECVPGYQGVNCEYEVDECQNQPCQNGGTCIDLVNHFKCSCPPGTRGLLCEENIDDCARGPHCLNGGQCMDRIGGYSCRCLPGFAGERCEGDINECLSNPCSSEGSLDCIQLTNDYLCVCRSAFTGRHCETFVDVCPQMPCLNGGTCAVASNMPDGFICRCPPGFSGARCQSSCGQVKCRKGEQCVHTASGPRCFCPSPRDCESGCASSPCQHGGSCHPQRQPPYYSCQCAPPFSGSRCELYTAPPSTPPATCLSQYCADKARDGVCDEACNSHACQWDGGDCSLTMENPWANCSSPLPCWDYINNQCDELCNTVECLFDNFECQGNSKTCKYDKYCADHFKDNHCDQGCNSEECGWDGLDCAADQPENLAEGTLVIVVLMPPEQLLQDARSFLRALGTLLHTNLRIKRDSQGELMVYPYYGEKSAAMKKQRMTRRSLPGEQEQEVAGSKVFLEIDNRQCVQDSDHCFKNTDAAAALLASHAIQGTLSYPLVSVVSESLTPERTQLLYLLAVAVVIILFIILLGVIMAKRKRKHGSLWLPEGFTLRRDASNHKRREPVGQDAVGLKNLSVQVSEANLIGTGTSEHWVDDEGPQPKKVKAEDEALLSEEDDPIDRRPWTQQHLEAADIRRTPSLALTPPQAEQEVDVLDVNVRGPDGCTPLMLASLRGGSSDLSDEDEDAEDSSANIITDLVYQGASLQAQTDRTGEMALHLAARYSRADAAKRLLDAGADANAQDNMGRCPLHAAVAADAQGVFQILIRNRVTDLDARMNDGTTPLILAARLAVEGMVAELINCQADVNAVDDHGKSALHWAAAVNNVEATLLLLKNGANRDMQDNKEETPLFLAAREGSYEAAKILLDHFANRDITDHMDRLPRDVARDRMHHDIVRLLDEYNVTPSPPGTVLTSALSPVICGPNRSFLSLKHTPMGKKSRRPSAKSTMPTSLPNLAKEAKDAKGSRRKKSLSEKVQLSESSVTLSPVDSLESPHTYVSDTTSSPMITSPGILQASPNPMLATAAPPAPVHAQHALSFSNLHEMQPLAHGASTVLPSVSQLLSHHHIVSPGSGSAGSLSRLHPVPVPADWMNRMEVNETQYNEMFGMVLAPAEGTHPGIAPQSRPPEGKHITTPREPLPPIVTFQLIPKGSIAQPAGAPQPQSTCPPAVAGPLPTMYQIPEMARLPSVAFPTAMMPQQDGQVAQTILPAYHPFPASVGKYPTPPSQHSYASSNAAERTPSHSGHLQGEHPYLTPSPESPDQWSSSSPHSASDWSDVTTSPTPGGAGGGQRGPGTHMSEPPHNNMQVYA

Take `C=CCOC(=O)[C@H]1[C@@H]2C(=O)O[C@@H](c3ccccc3)[C@@H](c3ccccc3)N2[C@@H](c2ccc(OCCOC(=O)[C@H]3C[C@H]4C(=O)N5CCC[C@H]5C(=O)N4[C@H]3c3ccc(O)cc3)cc2)[C@]12C(=O)Nc1ccccc12`: the composite z-score is -0.168 in [1]; 0.847 in [2]; 0.0069 in assay [3]; 0.516 in assay [4]; 1.47 in assay [5]; 1.33 in assay [6]. Moreover, the composite z-score is 1.4 in assay [7]; 0.0557 in [9]; 0.0881 in [10]; 1.54 in [11]; 3.03 in assay [15]; 0.0292 in assay [17]. Also, the values for the composite z-score in assay [18], in assay [19] and in assay [20] were 0.744, 0.938 and 0.127, respectively. Moreover, the z-score in [8] is 1.31 (inactive); in [12], 1.31 (inactive); in [13], 0.998 (inactive); in [14] it was 3.27 (inactive); in assay [16] it was -0.92 (inactive).

`COc1ccc(CCN2C(=O)[C@@]3(Cc4ccccc42)c2ccccc2C(=O)N(Cc2ccccc2C(F)(F)F)[C@H]3c2ccc(CO)cc2)cc1`: the composite z-score in [1] was -0.402; in assay [2], -0.0678; in assay [3] it was -0.128; in [4], -0.106; in [5] it was -0.112; in [6], -0.112. The composite z-score in assay [7] was 0.791; in assay [9], -0.256; in [10], -0.0994; in assay [11], 0.67; in assay [15], 0.568; in [17], 0.0077. Also, the composite z-score in [18] is 0.451; in [19], -0.39; in assay [20] it was -0.276. For the same compound, the z-score was 0.453 (inactive) in assay [8]; 0.276 (inactive) in assay [12]; -0.414 (inactive) in assay [13]; -1.68 (inactive) in [14]; -2.33 (inactive) in assay [16].

For `COCCOC(=O)N1C(=O)[C@@]2(c3cc(C#Cc4ccc(OC)cc4)ccc31)[C@H](C(=O)N1CCCCCCC1)[C@H]1C(=O)O[C@H](c3ccccc3)[C@H](c3ccccc3)N1[C@@H]2c1ccc(OCCO)cc1`, the composite z-score in assay [1] stood at 2.85; in [2], 1.49; in assay [3], 0.233; in assay [4], 0.662; in [5], 0.845; in assay [6], 1.01. Also, the composite z-score in [7] was determined as 0.972; in assay [9], 2.43; in [10] it was 3.2; in assay [11], 1.55; in [15] it was 2.29; in assay [17], 1.59. Besides, the composite z-score in [18] was found to be 2.1; in assay [19], 1.01; in assay [20], 0.4. The z-score in assay [8] is -0.738 (inactive); in assay [12] it was -0.821 (inactive); in assay [13] it was 0.0405 (inactive); in [14], 3.27 (inactive); in assay [16], 2.36 (inactive).
